In PubChem BioAssay AID1259370 (Center for Chemical Genomics, University of Michigan, 2018):
The whole screen tested about 94,000 compounds, of which about 680 (0.72%) were called active. The sample holds actives, similar compounds and a random draw of the others, so the mix is not that of the screen. No stated cut-off is given here; in the data, active means z-score above about 3.2; inactive means the rest.

What follows are compounds tested against M-phase inducer phosphatase 2 (Homo sapiens) + Cyclin-dependent kinase 2 (Homo sapiens) + Cyclin-A2 (Homo sapiens) (UniProt P30305+P24941+P20248) (assay: primary biochemical HTRF screen for inhibition of M-phase inducer phosphatase 2 binding to cyclin-dependent kinase 2/cyclin A (AID 1259370)). Settings: HTRF CDC25B-CDK2/CyclinA binding, anti-His/anti-Flag; active compounds read high.
In the case of CCOC(=O)Cc1nnc2c(Nc3cccc(Br)c3)nc3nonc3n12, the z-score is reported as -0.4 (inactive).
In the case of N#Cc1c(-c2ccco2)cc(-c2ccc(Br)cc2)nc1N, the z-score is reported as -0.1 (inactive).
CCOC(=O)C1=C(C)NC2=C(C(=O)c3ccccc32)C1c1ccc(OC(=O)c2ccccc2)cc1 (stereo unspecified) was tested, and the z-score was 11.9 (active).
O=C1c2ccc3c4c(ccc(c24)C(=O)N1c1ccccc1)C(=O)N(c1ccccc1)C3=O was tested, and the z-score was -2.52 (inactive).
For COc1ccc(C2=NS(=O)(=O)N(C)C(C(=O)N3CCN(C(=O)c4ccco4)CC3)=C2)cc1, the z-score was -0.02 (inactive).
In the case of Cc1c(C=O)c(=O)oc2c3c4c(cc12)CCCN4CCC3, the z-score is reported as 16.4 (active).
O=C(C1CCN(S(=O)(=O)c2cccs2)CC1)N1CCN(c2ccccc2Cl)CC1 was tested, and the z-score was -0.01 (inactive).
In the case of Clc1ccc(C=NCc2cccnc2)c(Cl)c1, the z-score is reported as 0.36 (inactive).
COc1ccc(C2CC(=O)N3CN(c4ccccc4OC)CSC3=C2C#N)c(OC)c1 (stereo unspecified) was tested, and the z-score was 8.02 (active).
O=S(=O)(NCc1ccccc1)c1ccc(-c2ccc(S(=O)(=O)NCc3ccccc3)cc2)cc1 was tested, and the z-score was -0.47 (inactive).
With Cc1cc(C)c2c(n1)nn1c(C)c(CCC(=O)NCCCN3CCCC3=O)c(C)nc21 the z-score was -0.15 (inactive).
In the case of S=C(Nc1cccnc1)N1CCCN(Cc2ccc(Cl)cc2Cl)CC1, the z-score is reported as 12 (active).
In the case of CCOC(=O)c1cn(-c2cccc(F)c2)nn1, the z-score is reported as -1.61 (inactive).
In the case of CC1=Nc2ccccc2-c2nnc(SCc3ccccc3F)nc2O1, the z-score is reported as -1.63 (inactive).
With Cc1cc(OCC(=O)Oc2ccc(-n3cnnn3)cc2)cc(C)c1Cl the z-score was 0 (inactive).
With Cc1ccc(CNc2n[nH]c(-c3ccco3)n2)cc1 the z-score was -1.84 (inactive).
COc1ccc(-c2csc(-c3cc4c([nH]c3=O)CC(c3ccc(OC)c(OC)c3)CC4=O)n2)cc1 (stereo unspecified) was tested, and the z-score was -1.19 (inactive).
In the case of Cc1ccc(S(=O)(=O)c2nc(S(C)(=O)=O)sc2N2CCN(CCO)CC2)cc1, the z-score is reported as -2 (inactive).
CCCc1cc(-c2n[nH]c(C)c2-c2ccc3c(c2)OCCO3)c(O)cc1O was tested, and the z-score was 1.36 (inactive).
For CC(C)NC(=O)Nc1ccc2snnc2c1, the z-score was 5.16 (active).
In the case of Cn1c(=O)n(C)c2cc(CNC3CCCCC3)ccc21, the z-score is reported as -1.66 (inactive).
With CCn1c(COC)nc2ccccc21 the z-score was -0.64 (inactive).
In the case of O=C(O)c1ccc2nc(-c3ccccc3)[nH]c2c1, the z-score is reported as -1.66 (inactive).
CCCc1nc2sc3c(OCC)ncnc3c2c2c1COC(C)(C)C2 was tested, and the z-score was 0.03 (inactive).
With Cc1nc(N2CCCCC2)cc(N2CCN(S(=O)(=O)c3ccc(F)cc3)CC2)n1 the z-score was -1.52 (inactive).
For CCCc1nc(C)cc(N2CCOCC2)n1, the z-score was -1.62 (inactive).
For COc1cccc(CNCc2ccc3c(c2)OCO3)c1, the z-score was 2.98 (inactive).
COc1ccc(S(=O)(=O)NC(C)c2nc(-c3ccc(C)cc3)no2)cc1 (stereo unspecified) was tested, and the z-score was -1.34 (inactive).
COC(=O)c1ccc(N2CSC3=C(C#N)C(c4ccc(Cl)cc4)CC(=O)N3C2)cc1 (stereo unspecified) was tested, and the z-score was 7.06 (active).
For C=CCN1C=C(OC(=O)COc2ccccc2)c2ccccc2S1(=O)=O, the z-score was -2.21 (inactive).
For Cc1ccc2oc(-c3ccc(C)c(N)c3)nc2c1, the z-score was -1.15 (inactive).
With Cc1[nH]c2ccccc2c1C1(O)C(=O)N(Cc2cccs2)c2ccc(Br)cc21 (stereo unspecified) the z-score was 1.66 (inactive).
O=C(COc1ccc2c3c(c(=O)oc2c1)CCC3)OC1CCCCC1 was tested, and the z-score was -1.13 (inactive).
For Cc1nc(C)c(C(=O)Nc2nnc(CC(C)C)s2)s1, the z-score was -0.08 (inactive).
In the case of COc1ccc(OC)c(C2C(C#N)=C3N=C(N)c4ccccc4N3C3=C2C(=O)CCC3)c1 (stereo unspecified), the z-score is reported as 0.51 (inactive).
With NC(=O)c1c(NC(=O)c2ccc(Br)o2)sc2c1CCCC2 the z-score was -10.5 (inactive).
Cc1cc(=O)nc2c3ccccc3n(CC(=O)NC3CCC(C)CC3)n12 (stereo unspecified) was tested, and the z-score was -1.08 (inactive).
In the case of O=C(/C=C/c1ccc(-c2ccccc2[N+](=O)[O-])o1)Nc1cc(Cl)c(Cl)cc1Cl, the z-score is reported as 3.71 (active).
In the case of CC(C)CNc1cc(N2CCN(C)CC2)c2noc3c2c1C(=O)c1ccccc1-3, the z-score is reported as -2.89 (inactive).
For CCOCCOC(=O)C1=C(C)NC2=C(C(=O)CCC2)C1c1ccc(OC(C)=O)cc1 (stereo unspecified), the z-score was -0.12 (inactive).
For O=C(O)CSc1nc2ccccc2c(=O)n1Cc1ccco1, the z-score was -1.25 (inactive).
For Cc1ccc(CSc2nc(-c3ccccc3)c(C#N)c(=O)[nH]2)cc1, the z-score was -0.77 (inactive).
Cc1ccc(-c2nnc(C3CCN(S(=O)(=O)c4c(C)cc(C)cc4C)CC3)o2)cc1 was tested, and the z-score was 0.05 (inactive).
With O=C(C(=O)N1CCc2ccccc2C1)c1c[nH]c2ccccc12 the z-score was 10.4 (active).
O=C1CCCN1CCCn1c(=O)[nH]c2ccccc2c1=O was tested, and the z-score was -0.94 (inactive).
In the case of CCSc1ncc(Cl)c(C(=O)Nc2nc(C)c(C(=O)OCC(C)C)s2)n1, the z-score is reported as -1.22 (inactive).
In the case of COc1ccc(C(=O)Oc2ccc3c(C)cc(=O)oc3c2C(C)=O)cc1OC, the z-score is reported as 4.76 (inactive).
In the case of CCN(CC)S(=O)(=O)c1nnc(NC(=O)C(C)C)s1, the z-score is reported as -1.69 (inactive).
For C=CCN(c1ccccc1)S(=O)(=O)c1cc(Br)cc2c1N(C(C)=O)C(C)C2 (stereo unspecified), the z-score was 0.27 (inactive).
With COc1ccc(-c2ccc(Cc3nc(-c4ccc(OC)cc4)no3)cc2)cc1 the z-score was -3.73 (inactive).
With O=C1c2cccc3cccc(c23)C(=O)N1c1cccc(O)c1 the z-score was -0.15 (inactive).
In the case of O=C1CC(c2ccccc2)Sc2nc(-c3ccccc3)nn21 (stereo unspecified), the z-score is reported as -0.15 (inactive).
With CC(C)n1c(=O)c2c3c(sc2n(Cc2ccccc2)c1=O)COC(C)(C)C3 the z-score was -1.8 (inactive).
With CC(C)(C)c1cn2c3ccccc3n(CCN3CCOCC3)c2n1 the z-score was 0.1 (inactive).
In the case of CCOC(=O)c1c(CN(CC)CC)n(C)c2cc(Br)c(OC)cc12, the z-score is reported as -0.02 (inactive).
With CCc1cc2c(cc3c(=O)n(CC(=O)NCCCOC)nc(CC)n32)s1 the z-score was -1.5 (inactive).
Cc1nc2ncnn2c(Sc2ccc(N)cc2)c1C was tested, and the z-score was 3.58 (inactive).
For Cc1ccccc1-c1noc(CSc2nnc(-c3ccncc3)n2-c2ccccc2)n1, the z-score was -0.18 (inactive).
CCOC(=O)c1c(N)sc2c1CCN(C(C)=O)C2 was tested, and the z-score was -2.08 (inactive).
For Cc1cccc2c1Oc1nc(-c3ccccc3O)[nH]c(=O)c1C2, the z-score was -0.22 (inactive).
Cc1cccc(N2CSC3=C(C#N)C(c4ccccc4C)CC(=O)N3C2)c1 (stereo unspecified) was tested, and the z-score was 3.61 (active).
O=C1c2ccccc2C(Nc2ccc3c(c2)OCCO3)N1c1ccc(Cl)cc1 (stereo unspecified) was tested, and the z-score was 1.04 (inactive).
For Cc1nc2sc(C(c3cccc(Cl)c3)N3CCN(c4ccccc4)CC3)c(O)n2n1 (stereo unspecified), the z-score was -0.28 (inactive).
For C#CCSc1nc2c(c(=O)[nH]1)C(c1ccc(O)c(O)c1)CC(=O)N2 (stereo unspecified), the z-score was 19 (active).
With CCOC(=O)c1sc(NC(=O)c2cc3ccccc3o2)c(C(=O)OCC)c1C the z-score was -1.55 (inactive).
CCCCc1c(O)nc(SCC(=O)NCc2ccco2)[nH]c1=O was tested, and the z-score was 4.39 (active).
With COc1ccc(-c2noc(COc3cc(C)cc(C)c3C)n2)cc1OC the z-score was 1.44 (inactive).
For COC(=O)C1=C(C)NC2=C(C(=O)c3ccccc32)C1c1ccc(OC)cc1 (stereo unspecified), the z-score was 1.16 (inactive).
With CC(C)CC(=O)Nc1ccc2nsnc2c1 the z-score was -1.58 (inactive).
In the case of COc1ccc(OC)c(C2CC(=O)N3CN(c4ccccc4OC)CSC3=C2C#N)c1 (stereo unspecified), the z-score is reported as 3.41 (active).
For CCSc1nc(-c2ccc(Cl)cc2)c(C#N)c(=O)[nH]1, the z-score was -0.88 (inactive).
Cc1nn(C(C)C(=O)NCc2ccco2)c(=O)c2cc3occc3n12 (stereo unspecified) was tested, and the z-score was -0.04 (inactive).
Nc1ncnc2nc(SCC(=O)NCc3ccco3)[nH]c12 was tested, and the z-score was -1.28 (inactive).
For Cc1ccc(C)c(C(=O)CSc2n[nH]c(-c3ccco3)n2)c1, the z-score was 8.74 (active).
In the case of CCC(C)NC(=O)C1CCN(C(=O)c2sccc2-n2cccc2)CC1 (stereo unspecified), the z-score is reported as -1.11 (inactive).
In the case of COc1cc(C2CC(=O)N3CN(c4ccccc4)CSC3=C2C#N)ccc1O (stereo unspecified), the z-score is reported as 0.52 (inactive).
CSc1nc(N/C=C(\C#N)C(=O)c2cccs2)n2nc(C)cc2n1 was tested, and the z-score was -0.94 (inactive).
With N#CC1=C2SCN(c3ccc(F)cc3)CN2C(=O)CC1c1ccc(Br)cc1 (stereo unspecified) the z-score was 2.31 (inactive).
For CN(Cc1ccccc1)c1oc(-c2ccc(COc3ccccc3)o2)nc1C#N, the z-score was 1.1 (inactive).
For O=C(CC1Oc2ccccc2NC1=O)NCc1ccco1 (stereo unspecified), the z-score was -1.29 (inactive).
With CCOc1ccc(C2CC(=O)N3CN(c4ccc(OC)cc4OC)CSC3=C2C#N)cc1OC (stereo unspecified) the z-score was 3.34 (active).
For O=C(Nc1ccc(O)c(-c2nc3ccccc3s2)c1)C(c1ccccc1)c1ccccc1, the z-score was -2.45 (inactive).
With O=C(/C=C/c1cccc([N+](=O)[O-])c1)Nc1ccc(O)c(-c2nc3ccccc3o2)c1 the z-score was -3.5 (inactive).
For CCOc1ccccc1Nc1nc2ccc(Cl)cc2n2nnnc12, the z-score was -2.08 (inactive).
In the case of Cc1cc(C)cc(Nc2nccc(=O)[nH]2)c1, the z-score is reported as -2.01 (inactive).
With CCC1(C)Cc2ccccc2-c2[nH]c(=O)n(-c3ccccc3)c(=O)c21 (stereo unspecified) the z-score was -2.42 (inactive).
